Hits are enriched below; roughly 13% of the tested compounds scored in any of these assays.
HCV inhibitor = blocks hepatitis C virus. Huh7.5.1 HCVcc-Cre infection, luciferase reporter, 44 h. Potency, µM (doses to about 41.8 µM), for the others: top-dose activity change, negative = inhibition, hits mostly inhibitors. hit rate 3.4% among 340,000. AID 651820; further: potency means the concentration at half of the fitted maximal effect
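Compounds are dispensed onto cells plated 4 h earlier at 1,000 per well, with HCVcc-Cre virus (about 0.5 moi) added next. Following 44 h of culture, luminescent signal is measured for 15 sec after 15 min with substrate at room temperature.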
HCMV inh = inhibitors of human cytomegalovirus. hit rate 4.5% among 410,000. HFF cells, HCMV-luciferase reporter, 72 h; hits give low values. AID 1259415. activity change, negative = inhibition, % at 57.5 µM; in the data active means activity change below about -60%; inconclusive means no clear call, values can overlap the other calls; inactive means above about -39%
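Two compound doses tested in HFFs infected with HCMV-luciferase, MOI 1 PFU/cell, 72 h at 37C. Lysate luminescence read with OneGlo; data normalized against buffer-only and 10uM Salinomycin inhibitor controls.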
Pf growth 48h = P. falciparum growth inhibition at 48 hours (one generation) | P. falciparum luciferase growth in erythrocytes, 48 h | Potency, µM (top dose mostly 28.7 µM), for inactives: top-dose activity change, negative = inhibition, actives largely listed as inhibitors | hit rate 5.9% among 310,000 | AID 504832; further: potency means the concentration at half of the fitted maximal effect
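Erythrocytes infected with P. falciparum carrying an integrated firefly luciferase reporter (2% hematocrit, 0.1% parasitemia final) were exposed to compounds in RPMI 1640 with 0.5% Albumax at 37 C, 5% CO2. Growth inhibition was scored as reduced luminescence.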
Pf growth 96h = P. falciparum growth inhibition at 96 hours | hit rate 6.9% among 320,000 | Potency, µM (doses to about 28.7 µM), for inactives: top-dose activity change, negative = inhibition, actives largely listed as inhibitors | P. falciparum luciferase reporter growth, 96 h; further: potency means the concentration at half of the fitted maximal effect
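Two parasite generations (96 h, 37 C, 5% CO2) of compound exposure in infected erythrocytes (0.05% parasitemia, 2% hematocrit). Luciferase-reporter P. falciparum; decreased luminescence indicates inhibited growth, aimed at apicoplast-acting delayed death.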
An asterisk follows results filed as active; ? = inconclusive; · = no result given. Unless noted, the call rests on the fitted dose curve; in most records, active means well fitted inhibition curve with a large enough effect; inconclusive means small, poorly fitted or top-dose-only effect, or another doubt; inactive means no such curve, though single readings can be large or run the other way. On the % scale 0 is the no-effect control and ±100 the full control effect.

SMILES	HCV inhibitor	HCMV inh	Pf growth 48h	Pf growth 96h
COc1c(O)cc2c(c1OC)-c1ccc(OC)c(=O)cc1C(NC(C)=O)CC2 (stereo not drawn)	11%	-80*	·	·
COc1ccc(C(=O)NCCc2nc3cc([N+](=O)[O-])ccc3n2C)cc1	-29%	-19	-18%	-21%
O=C(Cn1c(=O)n(-c2ccc(Cl)cc2)c(=O)c2oc3ccccc3c21)Nc1ccccc1	·	-7	·	·
O=C1c2cccnc2C(=O)N1CO	-9%	-32	29%	0%
COc1ccc(-c2noc(-c3ccccc3NC(=O)c3cc(OC)c(OC)c(OC)c3)n2)cc1	·	-5	·	·
CC(c1nnnn1C1CCCCC1)N(Cc1ccccc1)Cc1cccnc1 (stereo not drawn)	-1%	-38	10µM*	11%
CCc1ccc(/C=C2\SC(=S)N(CCCC(=O)Nc3nccs3)C2=O)cc1	13%	-93*	12%	?
O=C1NC(=O)C2(Cc3c(nc4ccccn4c3=O)N3CCCCCC32)C(=O)N1Cc1ccccc1 (stereo not drawn)	-26%	76	?	5.2µM*
CCc1cccc2sc(N(CCCN3CCOCC3)C(=O)CS(=O)(=O)c3ccccc3)nc12	0%	-12	9.3µM*	?
CCc1ccc(NC(=O)c2ccc(F)c(S(=O)(=O)NCC3COc4ccccc4O3)c2)cc1 (stereo not drawn)	?	-91*	?	?
CCCN(CCC)S(=O)(=O)c1cc(Br)cc2c1N(C(=O)CC)CC2	?	-19	1µM*	?
O=S(=O)(c1ccc(OCC2CO2)cc1)c1ccc(OCC2CO2)cc1 (stereo not drawn)	-14%	-68*	-7%	?
Cc1nn(-c2ccccc2)c2nc(N)c(C#N)c(-c3ccc(O)c(O)c3)c12	11µM*	-62*	0%	0%
CCN1C(=O)/C(=C/c2cccs2)SC1=Nc1ccc(OC)cc1	5%	-10	-22%	4.7µM*
Cc1ccc(Cl)cc1N1CCN(c2ncnc3onc(C)c23)CC1	·	-13	·	·
O=c1c2ccccc2nc2c3ccccc3cnn12	?	-29	78%	96%
CNCCCOc1ccc(Cl)cc1C(C)(C)C	-28%	-12	?	11%
COc1ccc(-c2oc(=O)c3cc(OC)c(OC)cc3c2C#CCCCO)cc1	?	26	·	·
CSc1nc(NCCCO)c2c3c(sc2n1)CN(C)CC3	?	-4	?	5.2µM*
CCOc1cccc2sc(N(CCN(C)C)C(=O)/C=C/c3cccs3)nc12	32µM*	·	?	?
COC(=O)CSc1ncnc2c1sc1nc3c(cc12)COC(C)(C)C3	8%	-17	81%	?
O=C(CCCSc1nc2ccccc2[nH]1)NCc1ccc(Cl)cc1	?	?	?	12µM*
CCOCCCNc1nc2ccccc2[nH]1	?	16	-1%	?
Cc1ccc(-n2c(-c3ccco3)nc3c(cnn3-c3ccccc3Cl)c2=O)cc1	·	-16	·	·
Cc1ccc(OCCCCNC(C)(C)C)c([N+](=O)[O-])c1	?	-13	?	3.7µM*
SMILES	HCV inhibitor	HCMV inh	Pf growth 48h	Pf growth 96h
COc1ccc(C)cc1NC(=O)CSCc1ccccc1C	?	-4	-27%	-30%
COc1ccccc1NC(=O)c1sc2cccc(Cl)c2c1Cl	·	-40	·	·
CCn1nnnc1SCC(=O)Nc1ccc(OC)cc1	2%	32	24%	15µM*
Cc1cc(N2CCN(C(=O)OC(C)(C)C)C[C@H]2C)ccc1N1CC[C@@H](O)C1	·	19	·	·
CC(CC1CC(C)(C)OC1=O)C(=O)Nc1ccc([N+](=O)[O-])cc1 (stereo not drawn)	-11%	-19	?	1.7µM*
O=C(CC1(O)C(=O)N(CCc2ccccc2)c2ccc(Br)cc21)c1ccc(F)cc1 (stereo not drawn)	·	-19	·	·
Cc1ccccc1-c1nc(P(=O)(c2ccccc2)c2ccccc2)c(N2CCOCC2)o1	-16%	57	15µM*	?
CCN(CC)S(=O)(=O)c1cc(NC(=O)CNc2cccc(S(=O)(=O)N3CCOCC3)c2)ccc1C	5.6µM*	-85*	?	?
Cc1ccc(-c2nnc(Nc3ccc(O)cc3)c3ccccc23)cc1S(=O)(=O)N1CCOCC1	·	-88*	·	·
ClC(=C\c1ccccc1)/C=N/N1CCN(c2ccccn2)CC1	17%	-70*	89%	86%
COc1ccc(C2=Nc3ccccc3N(C(=O)c3ccc4c(c3)OCO4)C2C(=O)NCc2ccccc2)cc1 (stereo not drawn)	·	-71*	·	·

Screening data from PubChem.
